Test results taken from the supplement of paper PMC6555819.

Test system: VDR:RXRa (NR concentration 270 nM, RXRa partner concentration 90 nM)
Assay: PBM binding z-score (relative to random genomic background probes); higher = stronger binding; sequences stand for … in GC…GCGATTGACAGCGTAGAATGAAGG
Experimental: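 Protein-binding microarray (Agilent 4x180K custom design, double-stranded 60-nt probes: 5' GC cap, 34-nt variable region, 24-nt constant primer region; full probe sequence given). Purified or IVT nuclear receptor:RXRα heterodimers (3:1 NR:RXRα, mostly 270:90 nM) or homodimers were incubated for 1 h in PBS with 2% milk and no ligand, then detected with Alexa488 antibodies. Fluorescence from o1-orientation probes (~5 replicates averaged) was converted to z-scores against 500 random hg19 background probes. Variable regions are seed direct-repeat (DR0–DR5) sites, all their single-nucleotide variants and half-site ablations.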

Row | Sequence | PBM binding z-score
1 | TCTAGTTGGTCACGGAGGTAACACACGACGGGTA | 1.03
2 | GCATATAGTTAATACAAGGTGAAAGTCCGATTGT | 0.11
3 | TAGCCTAGGTCATTGGGCCAGTAGAGTACGCATC | 2.26
4 | TTACTAAGGTGAAGGTCGTTGATCCCTCTGTAGA | 1.73
5 | CCTAGTTAGTCAGGAGGTCACACACCGGATATGA | 3.97
6 | TAGTCTAGGTCAGATCGGGCCAGTATACGCTATA | 0.995
7 | CGTCCAAGGTCATAGGAGGTCAGTAAAGACAGAT | 6.61
8 | ATATGTAGGTTATCGTGTCATTCAGTTTGCGCAT | 2.28
9 | TCTTGTAGATAAACAGGAGGTTAAGAAAGATCGA | 0.873
10 | GCATATAGGTAATACAAGGTGAAAGTGCGATTGT | 0.469
11 | AGAATGAGGTTACCAAAGATCAGGGAGACGCTTG | 1.51
12 | CTCGAAAGGTCGTGCACAGGTGAGTATACCAAAC | 3.8
13 | TCTGCTAGGTCTGTTGGTCAGCTAACGAGCTGCC | -0.568
14 | GCTGCTAGGTCAGGTAGGTCAGCTAACGGGTACG | 3.35
15 | GCTAGCAGGCCATTTGGGTCACTCAATGACGGGC | 0.933
16 | TATACAGGCTCAAAGGCCAGAGTACGAATGTCGA | -0.106
17 | ATATGTATGTTATCGGGTCATTCAGTTTGCGCAT | 4.9
18 | CGAACTAGGTCAGAACCGGACAGTGAAGGATGAT | 0.264
19 | TCAGATAGGTAATACAGGTGAAAGTCGGCATCTA | 0.887
20 | CGAACTAGGTCAAGGACAGAGAATCTCCGCACGC | 1.02

Row | Sequence | PBM binding z-score
21 | CCTACTGGGCCAAGGGTCATTGATTCCAATGCTC | 3.45
22 | TCTAGCACGCCAGAGGGTCACTCAAGAGGTACGG | 1.37
23 | TGTCAAAGTTCAAAGGTAACGTAGGTATCCACAC | 5.15
24 | AGTCAAAGTTCACTTGGTAACGTAAGATTCAGCT | 4.07
25 | CGTACAAGGTCATAGGAGGTCAGTGAAGACAGAT | 6.79
26 | TCGGGTAGGTTAGTCGGGGCATTCAGCCAACATA | 2.88
27 | ACTTTCGGGTCAACGAGGTTATAGCACGCGTATA | 7.85
28 | CCTACTGGGCCAAAGGTTATTGATTCCAATGCTC | 1.34
29 | TAGCCTAGGTCATTGAGCCAGTATAGTACGCATC | 2.1
30 | CATCCAAGGTCAAGGTCAGTGAAAGAGACTCGAA | 5.07
31 | TCTACTAGTTGAAGGGCAACCGACGAGTCCGTTT | 0.635
32 | TAGCCTAGGTCATTGGGCCGGTATAGTACGCATC | 2.11
33 | ATCTCTAGGCAACAAGTTCAGTGAAAGAGAGGAC | 1.82
34 | GGAACGAGGGCAAGTTGATAGGAGAGTTTGATGG | 0.886
35 | CGTCCAAGGTCAGAGAGCTCAGTGAATGCCGAGT | 2.76
36 | AGTCAAAGTTCAGGACGAGGTAACGTCAAGCACG | 3.07
37 | CCTATTAGTTGACCATAAGGTCAACCGAAGCTCG | 3.95
38 | ATCGAAAGGTCGAAGGTGGGTATACCCACCCGAA | 2.54
39 | AAAATGAGGTTATACGTAGATCAGGGAAGAAAGT | 1.65
40 | CCTAGCAGGCCAATCTGGGACACTCAAGGCTTGA | -0.61
